Data on 40 compounds can be found in PubChem BioAssay (Tox21).

Values joined by “and” are separate entries in the source; they are usually repeats but may differ in a detail not shown here. Identical values can stand only once. Records with an inconclusive call do not appear. Entries that show only a call come without a potency. The source holds several records for some structures; these can differ, active in one and inactive in another. Active and inactive are the calls of the source. Calls come from the whole dose curve; as a rule, active = well fitted activation curve with a large enough effect in the repeat runs; inconclusive = weak or mixed curves; inactive = flat fitted curve, though single readings scatter.
Potency is the fitted concentration of half-maximal effect.

The nature of this experiment: A CellTox Green Cytotoxicity Assay to monitor cytotoxicity in HepG2 cells - 8 hour (AID 1224890). Note: nearly all actives have a fitted effect of over 45% in size. The note with it: CellTox Green fluorescence; series mostly up to 76.8 µM; cytotoxicity increase: at the top concentration. An excerpt: National Center for Advancing Translational Sciences [NCATS]
NIH Chemical Genomics Center [NCGC]
U.S. Environmental Protection Agency [EPA]
National Institutes of Environmental Health Sciences [NIEHS]
National Toxicology Program [NTP]
Cell-based models are critical for drug discovery. Determining the natural cytotoxic effects resulting from test compounds is an essential research activity. A CellTox Green Cytotoxicity Assay to monitor cytotoxicity in real time of continues cell culture during 40 hours of the compound treatment was used to screen Tox21 10K library compounds in HepG2 cells. CellTox Green Cytotoxicity Assay is a nonlytic, homogeneous, biofluorescent method to measure cytotoxicity in cell culture after experimental manipulation. The assay system uses a proprietary asymmetric cyanine dye that is excluded from viable cells but preferentially stains the dead cell's DNA. […] Viable cells produce no appreciable increases in fluorescence. Therefore, the fluorescence signal produced by the binding interaction with dead cell DNA is proportional to cytotoxicity.
The mixture of HepG2 cell suspension and reagents were dispensed at 600cells/6 ul/well in 1536-well tissue culture treated black solid bottom plates using a Multidrop dispenser. After the assay plates were incubated at a 37 C/5% CO2 incubator for 5 hours, 23 nL of compounds dissolved in DMSO, positive and negative controls was transferred to the assay plate by a pintool work station. The plates were incubated at 37 C for 40 hours. The fluorescence intensity were measured at 0h, 8h, 16h, 24h, 32h and 40h time points using ViewLux plate reader during compound treatment.
`CCOP(=S)(OCC)SCCSCC`: the Potency result was “inactive”. On the same count and under the same terms, with `C=C(C)CCl` the entry was “inactive”. The same measure, in the same setting: the same measure for `CC(C)(C)OOC(=O)c1ccccc1`: “inactive”; for `O=NN1CCCCCCC1`: “inactive”; for `C1CN2CCN1CC2`: “inactive and 24.5 µM (active)”. The same measure, in the same setting: the same measure for `C=CC(N)=O`: “inactive”. `c1ccc2c(c1)oc1ccccc12`: the Potency entry is “inactive”. On the same count and under the same terms, the same measure for `O=c1[nH]c2ccccc2c(=O)o1`: “inactive”; for `Cc1ccc(N)cc1N`: “inactive”; for `CCc1cccc(C)c1N(C(=O)CCl)C(C)COC` (stereo not given): “inactive”. With `Nc1c(Cl)c(Cl)nc(C(=O)O)c1Cl`, the Potency entry is “inactive”. Still for that read-out and setting: with `O=c1[nH]c(=O)[nH]c(=O)[nH]1` the entry was “inactive”; with `[O-][Cl+2]([O-])O`, “inactive”. Take `O=[N+]([O-])c1ccccc1`: the Potency result is “inactive”. Turning to `Cn1cc(-c2ccccc2)c(=O)c(-c2cccc(C(F)(F)F)c2)c1`, the Potency entry was “inactive”.

Take `O=[N+]([O-])c1ccc(Oc2ccc(Cl)cc2Cl)cc1`: the Potency result is “inactive”. For `CCCN(CCC)c1c([N+](=O)[O-])cc(C(F)(F)F)cc1[N+](=O)[O-]`, the Potency entry was “inactive”. Same read-out and setting: the same measure for `COP(N)(=O)SC` (stereo not given): “inactive”; for `CCCCCCCCCCCC#N`: “inactive and 40.3 µM (active)”. On to `c1cc2c3c(cccc3c1)CC2`, for which the “cytotoxicity increase” value was -0.271% (inactive).

Take `Cc1ccccc1O`: the Potency entry is “inactive”. On the same count and under the same terms, with `CC(C#N)CCC#N` (stereo not given) the entry was “inactive”; with `CN1C(=O)CN=C(c2ccccc2)c2cc(Cl)ccc21`, “inactive”; with `CC(Br)C(=O)O` (stereo not given), “inactive”. The same measure, in the same setting: the same measure for `c1ccc(-c2ccccc2)cc1`: “inactive”; for `Cc1cccc([N+](=O)[O-])c1`: “inactive”; for `CCCCN(CCCC)SN(C)C(=O)Oc1cccc2c1OC(C)(C)C2`: “inactive”.

As to `COC(=O)NC(=S)Nc1ccccc1NC(=S)NC(=O)OC`, the Potency result is “inactive”.

`Cc1ccc(N)cc1Cl`: the Potency result is “inactive”. In the case of `COC(=O)c1ccccc1C(=O)OC`, the Potency entry is “inactive”. On to `CN(C)N=O`, for which the Potency entry was “inactive”. On the same count and under the same terms, the same measure for `ClCc1cccnc1`: “inactive”; for `Cc1cc(-c2cc(C)c(N)c(C)c2)cc(C)c1N`: “inactive”; for `CON(C)C(=O)Nc1ccc(Cl)c(Cl)c1`: “inactive”. Still for that read-out and setting: the same measure for `CNC(=O)Oc1ccccc1OC(C)C`: “inactive”. The same measure, in the same setting: with `O=S(=O)(c1ccc(Cl)cc1)c1cc(Cl)c(Cl)cc1Cl` the entry was “inactive”; with `O=S(=O)(c1ccc(O)cc1)c1ccc(O)cc1`, “inactive”. Consider `CCCCCCCCCl`, for which the Potency result is “inactive”. The same measure, in the same setting: the same measure for `CN(C)CCO`: “inactive”; for `O=C(O)c1ccccn1`: “inactive”.
